This is part of a sample that, as a whole, favours compounds with a hit. Of some 83,000 tested, about 20% had one in any assay.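 In brief: 96-well plates, 48 h treatment, single concentration, percent growth endpoint.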 Unmarked numbers belong to inactive results. Calls of active or inactive are those of the source. How the source made its calls: active means growth percent below 10; inactive means the rest.
Each molecule was assayed on MOLT-4 leukemia (assay: NCI-60 one-dose screen, 48 h (100 = growth as untreated, 0 = no growth, -100 = all killed)). Conditions: 10 µM unless noted.

Row | SMILES | growth
1 | O=C(Nc1cccc(F)c1)c1cc(=O)[nH]c2cc(Br)ccc12 | 45.8%
2 | COc1ccc(-c2cc(-c3ccc(Cl)cc3)nc(NCCCCNc3ccnc4cc(Cl)ccc34)n2)cc1 | 3.22% (active)
3 | CCCSc1nc(N)nc2nc[nH]c12 | 121%
4 | CCN(CC)c1ccc2cc(NC(=O)OCCNC(=O)CCNC(=O)[C@H](CC(C)C)NC(=O)C(C)(C)NC(=O)C(C)(C)NC(=O)[C@H](CC(C)C)NC(=O)CCNC(=O)C(C)(C)NC(=O)[C@H](CC(C)C)NC(=O)CCNC(=O)[C@@](C)(CC)NC(=O)[C@H](C)NC(=O)CCNC(=O)C(C)(C)NC(=O)[C@H](C)NC(=O)[C@@H]3CCCN3C(=O)[C@@](C)(CC)NC(=O)[C@H](Cc3ccccc3)NC(=O)C3CCCN3C(=O)C(C)(C)NC(=O)C3CCCN3C(=O)C(C)(C)NC(C)=O)c(=O)oc2c1 (some centres not stated) | -62% (active)
5 | C=C(C)[C@@H]1CC[C@]2(C(=O)N3CCN(C)CC3)CC[C@]3(C)[C@H](CC[C@@H]4[C@@]5(C)C/C(=C/c6ccncc6)[C@H](O)C(C)(C)[C@@H]5CC[C@]43C)[C@@H]12 | -24.4% [100 µM] (active)
6 | CC[C@@](C)(NC(=O)[C@H](C)NC(=O)CCNC(=O)C(C)(C)NC(=O)[C@H](C)NC(=O)[C@@H]1CCCN1C(=O)[C@@](C)(CC)NC(=O)[C@H](Cc1ccccc1)NC(=O)C1CCCN1C(=O)C(C)(C)NC(=O)C1CCCN1C(=O)C(C)(C)NC(C)=O)C(=O)NCCC(=O)N[C@@H](CC(C)C)C(=O)NC(C)(C)C(=O)NCCC(=O)N[C@@H](CC(C)C)C(=O)NC(C)(C)C(=O)NC(C)(C)C(=O)N[C@@H](CC(C)C)C(=O)NCCC(=O)NCO (some centres not stated) | -61.1% (active)
7 | C#C[C@]1(O)CC[C@H]2[C@@H]3CC=C4c5nc(Nc6ncccn6)sc5CC[C@]4(C)[C@H]3CC[C@@]21C | 2.75% (active)
8 | CCOC(=O)/C(C#N)=C(\C)CCc1ccccc1 | 153%
9 | COc1ccc2c3ccnc(C(F)(F)F)c3n(CCCCN)c2c1 | 51%
10 | O=C(O)c1cccc(CN2CCN(c3cc4c(cc3F)c(=O)c(C(=O)O)cn4C3CC3)CC2)c1O | 105%
11 | CCN(CC)c1ccc2cc(C(Nc3ccc(Br)c(C(F)(F)F)c3)c3nnnn3C(C)(C)C)c(=O)oc2c1 (configuration not stated) | 69.6%
12 | C[N+](C)(C)c1ncnc2[n-]cnc12 | 102%
13 | O=S(=O)(c1ccc(N/N=C\c2ccccc2Cl)cc1)c1ccc(N/N=C/c2ccccc2Cl)cc1 | 65.1%
14 | CCCOc1ccc(-c2nc(-c3ccc(N)cc3)cs2)cc1 | 116%
15 | O=C(NCc1ccc(Cn2c(=O)sn(-c3ccccc3)c2=O)cc1)OCc1ccc2c(Br)cc(Br)c(O)c2n1 | 2% (active)
16 | N#CCCc1c[nH]c2ccccc12 | 96.1%

Row | SMILES | growth
17 | C=CCCCCCCCCC(=O)OC(C)C | 95.2%
18 | COc1cc2c(cc1OCCCCCOc1ccc(-n3c(C)nc4ccccc4c3=O)cc1)N=C[C@@H]1CCCN1C2=O | -31.2% (active)
19 | Cc1cccc(/C=C2\N=C(c3ccccc3)N(c3ccc(S(N)(=O)=O)cc3)C2=O)c1 | 90.3%
20 | Clc1ccc(/C=N/Nc2nc3ccccc3s2)c(Cl)c1 | 98.4%
21 | CCOC(=O)COc1c(C)cc(SSc2cc(C)c(OCC(=O)OCC)c(C)c2)cc1C | 82.5%
22 | Nc1nc(Nc2ccccc2)c2ncn(Cc3cc4c(cc3Br)OCO4)c2n1 | 10.4%
23 | CCOC(=O)c1c[nH]n2c(=S)ncnc12 | 90.7%
24 | CC1(C)CC[C@]2(C(N)=O)CC[C@]3(C)C(=CC[C@@H]4[C@@]5(C)C/C(=C/c6cccnc6)C(=O)C(C)(C)[C@@H]5CC[C@]43C)[C@@H]2C1 | -9.98% [100 µM] (active)
25 | O=C1COCCN1c1ccc(Nc2nc(Cl)nc(N3CCOCC3)n2)cc1 | 96.3%
26 | O=C(OCc1ccc2c(Cl)cc(Cl)c(O)c2n1)N1CCNCC1 | 33.5%
27 | Cc1ccc(S(=O)(=O)NCCCNc2nccc(-c3c(-c4cccc(F)c4)nc4occn34)n2)cc1 | 27%
28 | COc1cc(Cl)cc(-c2nn(C(=O)NS(=O)(=O)c3ccccc3)cc2-c2ccncc2)c1 | 82.8%
29 | Cn1cc(-c2noc(-c3cn(C)c4ncccc34)n2)c2cc(Cl)ccc21 | 96.1%
30 | CC(C)CSc1ncnc2nc[nH]c12 | 128%
31 | Cc1cnc([C@]23CC[C@@H](C)[C@H](C)[C@H]2C2=CC[C@@H]4[C@@]5(C)Cc6c([nH]c7ccccc67)C(C)(C)[C@@H]5CC[C@@]4(C)[C@]2(C)CC3)o1 | 50.5% [100 µM]
32 | CC1(C)CC[C@]2(C(=O)O)CC[C@]3(C)C(=CC[C@@H]4[C@@]5(C)C/C(=C/c6ccco6)C(=O)C(C)(C)[C@@H]5CC[C@]43C)[C@@H]2C1 | 2.21% [100 µM] (active)
